Experimental findings from PubChem BioAssay AID651610 (Broad Institute, 2012) are described below.

The campaign covered roughly 360,000 compounds. About 3,900 (1.1%) were called active. Only a selection was taken, and actives are over-represented in it overall. Unmarked numbers belong to inactive results.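 How the source made its calls: active means mean replicate inhibition score of at least 50 and every replicate individually at or above 50; inconclusive means only one of the two criteria met; inactive means mean below 50 and not all replicates reaching 50.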

This assay is described as follows: inhibitors of HIV-1 Env-driven cell-cell fusion, primary screen, HeLa-JRFL effector, CEM21 target cells, luciferase (AID 651610).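 Further: 0% = plate neutral controls and 100% = maraviroc near 300 nM.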 Particulars: hits give high values; at 16.7 µM unless noted.
As for `Cc1noc(C)c1S(=O)(=O)Nc1ccc2c(c1)C(=O)N([C@H](C)CO)C[C@@H](C)[C@@H](CN(C)C(=O)C1CCCCC1)OCCCC[C@@H](C)O2`, the inhibition is 2.09%.

As for `S=C(NCc1ccc(Cl)cc1)NC12CC3CC(CC(C3)C1)C2`, the inhibition is 103% [at 12.3 µM] (active).

`O=C(CN1CCOCC1)Nc1ccc(NC(=O)CN2CCOCC2)c(Cl)c1`: the inhibition was -13.8% [at 12.3 µM].

For the compound `CO[C@H]1CN(C)C(=O)c2cc(NC(=O)C3CC3)ccc2OC[C@@H](C)N(CCc2ccccc2)C[C@H]1C`, the inhibition is -0.128%.

For the compound `Cc1ccc(S(=O)(=O)N(C)C[C@@H]2Oc3ccc(NC(=O)Cc4ccccc4)cc3CC(=O)N([C@H](C)CO)C[C@H]2C)cc1`, the inhibition was 14.2%.

Turning to `CCCCCCCCn1c2c(c(=N)c3c1CCC3)CCCC2`, the inhibition is 64.5% [at 12.3 µM] (active).

`C[C@@H]1CN([C@@H](C)CO)C(=O)Cc2cc(NS(=O)(=O)c3ccc(Cl)cc3)ccc2O[C@H]1CN(C)Cc1ccc(C(F)(F)F)cc1`: the inhibition was 77.5% (active).

For `N#C[C@H]1[C@H](c2ccc(C#Cc3ccc(F)cc3)cc2)[C@@H](CO)N1C(=O)C1CCCC1`, the inhibition is 10.1%.

On to `CC1(C)Cc2c(sc3nc(SCC(=O)NCc4ccccc4)n(-c4ccccc4)c(=O)c23)CS1`, for which the inhibition was 138% [at 12.3 µM] (active).

Consider `CNC[C@H]1Oc2ncc(-c3ccccc3F)cc2C(=O)N([C@H](C)CO)C[C@H]1C`, for which the inhibition is 10.5%.

With `COC(=O)[C@]1(Cc2ccccc2)N[C@H](CN(C)S(=O)(=O)c2ccc(F)cc2)[C@@H]2C(=O)N(Cc3ccccc3)C(=O)[C@@H]21`, the inhibition is 31.6% [at 12.3 µM].

On to `COc1ccc(Cl)cc1NC(=O)CN(C)C(=O)CNC(=O)C12CC3CC(CC(C3)C1)C2`, for which the inhibition was -38.6% [at 12.3 µM].

For `N#Cc1ccccc1-n1c(N)c(C(=O)N2CCCC2)sc1=S`, the inhibition was 59.1% [at 12.3 µM] (active).

Regarding `Cc1cc(C)cc(OCC(=O)NCc2cc(C)nc3ccccc23)c1`, the inhibition is 31.3% [at 12.3 µM].

`CC(C)(C)NCc1cc(Br)ccc1OC1CCCC1`: the inhibition was 14.4% [at 12.3 µM].

In the case of `COc1ccccc1NC(=O)CSc1nnc(-c2ccoc2C)n1CCc1ccccc1`, the inhibition was 62.4% [at 12.3 µM] (active).

For the compound `COc1ccc2c3c([nH]c2c1)[C@H](CO)N(C(=O)c1ccccc1)CC31CN(C(=O)Nc2cccc(F)c2)C1`, the inhibition is 12.9%.

Regarding `CC(C)C[C@@H](COCc1ccc(Cl)cc1)N1CCN(C(=O)c2ccc(Cl)cc2Cl)CCC1=O`, the inhibition is -24.6% [at 12.3 µM].

Consider `COCCNC(=O)CSc1nc2sccc2c(=O)n1-c1ccccc1`, for which the inhibition was -8.5% [at 12.3 µM].

With `CCN1C[C@@H]2[C@@H]3C(=O)N(Cc4ccccc4)C(=O)[C@@H]3[C@](Cc3ccccc3)(C(=O)OC)N2C1=NC1CCCCC1`, the inhibition was 16.7% [at 12.3 µM].

For `COCC(=O)N1C[C@@H](C)[C@H](OC)CN(C)C(=O)c2ccc(NC(=O)c3ccc(OC)cc3)cc2OC[C@@H]1C`, the inhibition was 58.2% (active).

With `O=C(C[C@@H]1C[C@@H]2c3cc(NC(=O)C4CCC4)ccc3O[C@@H]2[C@@H](CO)O1)NCCN1CCCCC1`, the inhibition is -4.86%.

`O=C(NC[C@H]1CC[C@@H]2[C@@H](CN2S(=O)(=O)c2ccccc2F)O1)C1CCCCC1`: the inhibition was 5.54%.

As to `CS(=O)(=O)N1[C@H](C#N)[C@H](c2ccc(C#CC3CCCC3)cc2)[C@H]1CO`, the inhibition was 1.54%.

As to `CCS(=O)(=O)N[C@@H]1CC[C@@H](CC(=O)NCC2CC2)O[C@H]1CO`, the inhibition was -3.04%.

As for `Cc1noc(C)c1C(=O)NCC1COc2ccccc2O1` (stereo not drawn), the inhibition is -5.41% [at 12.3 µM].

As for `Cc1cccc(-n2c(=O)c3c(C)c(C)sc3n(CC(N)=O)c2=O)c1`, the inhibition was 16% [at 12.3 µM].

For the compound `COc1ccc(-n2c(C)cc(C(=O)CSc3nnc(-c4cccs4)o3)c2C)cc1`, the inhibition was 89.2% [at 12.3 µM] (active).

For `Cc1ccc(S(=O)(=O)N2CCC(C(=O)N3CCCCCCC3)CC2)cc1`, the inhibition was -2.71% [at 12.3 µM].

On to `Cc1cc(C)cc(N2C(=O)CSC2c2cccc([N+](=O)[O-])c2)c1` (stereo not drawn), for which the inhibition was -6.42%.

As for `CCOC(=O)N1CCN(C(=O)c2nn(-c3ccc(C)cc3)c(=O)c3c2c2ccccc2n3C)CC1`, the inhibition was -11% [at 12.3 µM].

In the case of `C[C@@H]1CCCCO[C@@H](CN(C)C(=O)CCC(F)(F)F)[C@H](C)CN([C@@H](C)CO)C(=O)c2cc(NC(=O)CCCN(C)C)ccc2O1`, the inhibition was -15.3%.

Take `Cc1ccc(S(=O)(=O)Nc2cccc3c2O[C@H](CN(C)S(=O)(=O)c2cn(C)cn2)[C@H](C)CN([C@H](C)CO)C3=O)cc1`: the inhibition was -8.23%.

As for `CCc1ccccc1NC(=O)CN(c1ccc(OC)cc1OC)S(=O)(=O)c1ccccc1[N+](=O)[O-]`, the inhibition is 55.2% [at 12.3 µM] (active).

Turning to `Cc1cccc(C)c1-n1nnnc1C(CCc1ccccc1)N1CCN(C/C=C/c2ccccc2)CC1` (stereo not drawn), the inhibition was -59.3% [at 12.3 µM].

On to `Cc1ccc(S(=O)(=O)N(C)C[C@@H]2Oc3ncc(-c4cc5ccccc5o4)cc3C(=O)N([C@H](C)CO)C[C@@H]2C)cc1`, for which the inhibition was 73% (active).

Regarding `Cc1noc(C)c1-c1ccc(C(=O)NCc2ccncc2)c2occc12`, the inhibition is -7.55% [at 12.3 µM].

Take `COCC(=O)N1C[C@@H](C)[C@H](OC)CN(C)C(=O)c2cc(NC(=O)c3cc(C)on3)ccc2OC[C@@H]1C`: the inhibition is -4.38%.

`Cc1cccc(CS(=O)(=O)c2ncc(Cl)c(C(=O)Nc3ccc(F)cc3)n2)c1`: the inhibition was -12.3% [at 12.3 µM].

In the case of `COc1ccc(C(CNC(=O)COc2ccccc2OC)N2CCCCC2)cc1` (stereo not drawn), the inhibition is 1.58% [at 12.3 µM].

Take `C=CC[n+]1c(-c2ccc(C)cc2)csc1NNC(=O)Nc1ccccc1`: the inhibition is 77.7% [at 12.3 µM] (active).

For the compound `C[C@@H]1CN([C@H](C)CO)C(=O)c2cccc(NS(=O)(=O)c3ccc(Cl)cc3)c2O[C@H]1CN(C)Cc1ccc(C(F)(F)F)cc1`, the inhibition was 9.64%.

As for `COc1ccc(NCCc2ccccn2)cc1`, the inhibition is -6.27% [at 12.3 µM].

Regarding `C[C@H](CO)N1C[C@H](C)[C@H](CN(C)S(=O)(=O)c2cn(C)cn2)Oc2ccc(NS(=O)(=O)c3ccccc3)cc2C1=O`, the inhibition was 2.2%.

Consider `C[C@H](CO)N1C[C@H](C)[C@H](CN(C)Cc2cccnc2)Oc2ncc(C3=CCCC3)cc2C1=O`, for which the inhibition was 0.845%.

With `COc1ccccc1S(=O)(=O)N[C@@H]1CC[C@H](CC(=O)N2CCN(C)CC2)O[C@@H]1CO`, the inhibition was -0.692%.

As for `O=C1/C(=C\c2ccc([N+](=O)[O-])cc2)CS(=O)(=O)C/C1=C/c1ccc([N+](=O)[O-])cc1`, the inhibition is 85.4% [at 12.3 µM] (active).

`C[C@@H]1CN([C@H](C)CO)C(=O)c2cc(-c3ccccc3F)cnc2O[C@H]1CN(C)C(=O)NC1CCCCC1`: the inhibition was -1.88%.

Regarding `Clc1ccc2c(c1)C1=C(C(c3ccncc3)O2)C(c2ccc(Br)cc2)n2ncnc2N1` (stereo not drawn), the inhibition was 74.5% [at 12.3 µM] (active).

As for `COc1ccc(S(=O)(=O)N(C)C[C@@H]2OCCCC[C@@H](C)Oc3ccc(NS(=O)(=O)c4ccccc4)cc3C(=O)N([C@@H](C)CO)C[C@H]2C)cc1`, the inhibition is -2.53%.

Consider `O=C(Nc1cc(Cl)cc(Cl)c1)N[C@H]1CC[C@@H](CCNS(=O)(=O)c2cccc(F)c2)O[C@H]1CO`, for which the inhibition was 0.313%.

For the compound `CO[C@H]1CN(C)C(=O)c2ccc(NS(C)(=O)=O)cc2OC[C@@H](C)N(C(=O)c2ccc3c(c2)OCO3)C[C@@H]1C`, the inhibition was 3.98%.

As for `Cn1c(SCc2ccc(F)cc2)nnc1-c1ccncc1`, the inhibition is 8.23% [at 12.3 µM].

For the compound `CNC(=O)C[C@@H]1CC[C@H]2[C@H](COc3ccc(NC(=O)C4CC4)cc3C(=O)N2C)O1`, the inhibition is 12%.

As to `CO[C@@H]1CN(C)C(=O)c2cc(NS(=O)(=O)c3ccccc3)ccc2OC[C@@H](C)N(C(=O)NC(C)C)C[C@@H]1C`, the inhibition is 3.87%.

As for `COc1ccc(NC(=O)Nc2ccc3c(c2)C(=O)N([C@@H](C)CO)C[C@H](C)[C@H](CN(C)Cc2ccc(C(F)(F)F)cc2)OCCCC[C@H](C)O3)cc1`, the inhibition was 55.7% (active).

Consider `Cc1nc(Nc2ccc(S(=O)(=O)N3CCCC3)cc2)c2nnn(Cc3ccccc3)c2n1`, for which the inhibition is 11.3% [at 12.3 µM].

`Cc1cccc([C@@H]2[C@@H]3C(=O)N(Cc4ccccc4)C(=O)[C@@H]3[C@]3(Cc4ccc(Cl)cc4)C(=O)N(c4cccc(Cl)c4)C(=O)N23)c1`: the inhibition is -14.5% [at 12.3 µM].

In the case of `Nc1nc2n(n1)C(c1ccco1)CC(c1ccc(Cl)c(Cl)c1)N2` (stereo not drawn), the inhibition was -24.3% [at 12.3 µM].

Take `COc1ccc(-n2c(C)cc(C(=O)COC(=O)c3cc(OC)c(OC)cc3NC(=O)c3cccs3)c2C)cc1`: the inhibition was -7.79% [at 12.3 µM].

Turning to `Cc1cc(O)ccc1-c1cc(C(=O)NCc2cc(C(F)(F)F)cc(C(F)(F)F)c2)[nH]n1`, the inhibition is 59.8% [at 12.3 µM] (active).

Take `C[C@H](CO)N1C[C@H](C)[C@@H](CN(C)Cc2ccncc2)Oc2ccc(NC(=O)Nc3ccccc3)cc2C1=O`: the inhibition was 4.38%.

For the compound `Cc1ccc(S(=O)(=O)N(C)C[C@H]2Oc3ccc(NC(=O)CCC(F)(F)F)cc3C(=O)N([C@@H](C)CO)C[C@H]2C)cc1`, the inhibition is 9.23%.
